# Source: PubChem BioAssay (National Center for Advancing Translational Sciences (NCATS))
# This is a sample that favours compounds with a hit; in the whole collection about 21% have one here.
# Pf growth 96h = P. falciparum growth inhibition at 96 hour, primary screen for plastid delayed-death inhibitors | P. falciparum luciferase reporter growth, 96 h | Potency, µM (highest dose often 28.7 µM), most hits filed as inhibitors | 6.9% of 320,000 active | AID 504834
#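 Parasite growth measured via integrated firefly luciferase reporter in P. falciparum. Infected erythrocytes at 2% hematocrit, 0.05% parasitemia final were treated 96 hours at 37 C under 5% CO2, and luminescence was read.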
# Pf growth 48h = inhibits P. falciparum growth in the first generation, 48 h; P. falciparum luciferase growth in erythrocytes, 48 h; Potency, µM (top dose mostly 28.7 µM), most hits filed as inhibitors; 5.9% of 310,000 active; AID 504832
#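 Luciferase-expressing parasites in RBCs, 2% Hct / 0.1% parasitemia final; RPMI 1640 + 0.5% Albumax; 37 C, 5% CO2, one generation; luminescence read-out, lower signal = inhibition.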
# AMA1 RON2 block = disrupts binding of P. falciparum AMA1 to RON2; AlphaScreen AMA1-biotinylated RON2 peptide binding; Potency, µM (top dose mostly 58.2 µM), hits mostly inhibitors; 0.2% of 360,000 active; AID 720542; also: nearly all actives have a fitted effect of over 45% in size
#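 AMA1 (3D7) with his tag at 25 nM final met compounds first, then biotinylated RON2 peptide at 25 nM; detection used donor plus acceptor beads, 10 µg/mL apiece, read by AlphaScreen after 30 min at room temperature.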
# CHX counter = counter-screen for Shiga toxin inhibitors: cycloheximide protein synthesis inhibition; cell reporter, cycloheximide protein synthesis inhibition counterscreen; max response, %; 12% of 300,000 active; AID 2314; in the data active = max response mostly above about 13%, no sharp cut-off; inactive = mostly below about 14%; also: read at 38.3 µM for the half of the compounds with a filed dose
# HCV inh = HCV inhibition. Potency, µM (doses to about 41.8 µM), hits mostly inhibitors. 3.4% of 340,000 active. Huh7.5.1 HCVcc-Cre infection, luciferase reporter, 44 h
#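 Infectious HCV cell culture screen: compound-treated cells (1,000/well, pre-plated 4 h) are infected with HCVcc-Cre at roughly 0.5 moi and grown 44 h. Infection is quantified by luciferase signal after 15 min substrate incubation at room temperature.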
# Shiga inhibitor = blocks Shiga toxin action in Vero cells; inhibition, % at 38.7 µM; 9.2% of 290,000 active; Vero cells, Shiga toxin protein synthesis inhibition reporter; in the data active = inhibition mostly above about 28%, no sharp cut-off; inactive = mostly below about 43%
# A number is an active result; . = inactive; ? = inconclusive; / = no result given; [ ] = remark or other dose. Unless noted, calls follow the shape of the dose curve; as a rule, active = well fitted curve in the direction sought with a large enough effect; inconclusive = small, poorly fitted or top-dose-only effect, or another doubt; inactive = no such curve, though single readings can be large; an effect the other way counts as inactive or inconclusive.
SMILES,Pf growth 96h,Pf growth 48h,AMA1 RON2 block,CHX counter,HCV inh,Shiga inhibitor
Cc1cc(C(=O)O)ccc1-c1ccc(/C=C2\SC(=O)N(CC(=O)Nc3ccc4c(c3)OCO4)C2=O)o1,.,.,/,.,/,.
N#C/C(=C1/CCCCCN1)c1nc2ccccc2[nH]1,.,.,.,122,?,44
Cc1ccc(C2C(C(=O)c3sc(C)nc3C)=C(O)C(=O)N2CCN(C)C)o1 (configuration not stated),5.86µM,.,.,.,.,.
CC(Sc1cccc[n+]1[O-])C(=O)Nc1ccc(Oc2ccccc2)cc1 (configuration not stated),?,.,.,.,.,.
Cc1sc2ncnc(NCC3(N4CCOCC4)CCCCC3)c2c1C,1.9µM,/,.,.,.,.
COc1cc(C#N)ccc1OCC(=O)Nc1cccc(S(=O)(=O)N(C)c2ccccc2)c1,/,/,.,/,/,/
Cc1nc2ccccc2n1C1CCN(Cc2nnnn2CCc2ccccc2)CC1,/,13.1µM,.,.,.,.
CC1(C)Cc2c(c(N3CCCC3)nc3sc4c(N5CCN(CCO)CC5)ncnc4c23)CO1,.,8.3µM,.,.,2.2µM,.
Cc1c(/C(O)=C2\C(=O)C(=O)N(CCN(C)C)C2c2cccnc2)cnn1-c1ccccc1 (configuration not stated),?,.,.,15,.,.
Cc1ccc(CNc2ccc([N+](=O)[O-])cc2C(N)=O)cc1,.,.,.,/,?,/
COc1ccc(OC)c(NC(=O)[C@@H]2CCCN2C(=O)c2cccs2)c1,.,.,.,.,.,.
CC(C)C[C@@H](CC#N)N1CCN(Cc2ccccc2)CCC1=O,?,.,.,.,.,.
Nc1c(C(=O)CSc2nccn2-c2cccc(F)c2)c(=O)[nH]c(=O)n1C1CC1,?,?,.,/,.,/
Cc1cc(N2CCOCC2)n2nc(C)c(-c3ccccc3Cl)c2n1,5.22µM,?,.,.,?,.
Cc1ccccc1-c1nnc(-c2ccccc2C)o1,.,.,.,23,.,42
O=C(Nc1ccn(CCCNCCCN2CCCC2=O)c(=O)n1)OCc1ccccc1,/,/,.,/,.[8.37 µM],/
CCC(C=C[C@@H]1OC(=O)C=C[C@H]1C)=C[C@H](C)CC=CC(C)=C[C@@H](C)C(=O)[C@@H](C)[C@H](O)[C@@H](C)CC(C)=CC(=O)O,/,/,/,.,/,.
O=C(NC(=S)N1CCN(c2ccc(C(F)(F)F)cc2[N+](=O)[O-])CC1)c1cccs1,4.1µM,.,.,.,.,.
CCOC(=O)C1CCCN(C(=O)c2ccc(S(=O)(=O)N3CCCC3)cc2)C1 (configuration not stated),.,.,.,/,?,/
O=C(Nc1ccc(C(F)(F)F)cc1)c1ccc(NC(=O)C2CCCO2)cc1 (configuration not stated),?,.,.,.,?,.
COc1ccc(OC)c(S(=O)(=O)N2CCN(c3ncccn3)CC2)c1,.,.,.,.,.,.
O=C(Nc1ccn(Cc2ccccc2F)n1)c1ccc(COc2ccccc2Cl)cc1,/,?,.,.,16µM,.
COc1ccc(C(=O)N2CCC(C)(C(=O)NS(=O)(=O)C3CC3)C2)c(OC)c1 (configuration not stated),/,/,.,/,/,/
Cc1csc(NC(=O)c2ccc(C)c(S(=O)(=O)N3CCCCC3)c2)n1,4.15µM,3.29µM,.,.,.,.
CC(CNC(=O)CCC(=O)N1CCOc2ccccc21)c1ccccc1 (configuration not stated),?,.,.,.,.,.
SMILES,Pf growth 96h,Pf growth 48h,AMA1 RON2 block,CHX counter,HCV inh,Shiga inhibitor
CC(C)N(Cc1nc(-c2ccc(Cl)cc2)no1)C(=O)C(c1ccccc1)c1ccccc1,8.3µM,/,.,.,.,.
O=C(Nc1ccc(N2CCN(C(=O)c3ccccc3)CC2)cc1)c1ccc2c(c1)OCCO2,?,?,.,55,?,62
CCCn1c(SCC(=O)NCC)nc2sc3c(c2c1=O)CCC3,.,.,.,.,.,.
Cc1cc(C)c(C(O)c2ncc(-c3ccccc3Cl)[nH]2)c(C)c1 (configuration not stated),/,/,.,/,/,/
C[C@H](NC(=O)c1[nH]cnc1C(=O)Nc1ccc(CNC(=O)OC(C)(C)C)cc1)C(=O)OC(C)(C)C,9.3µM,13µM,.,.,?,.
COCCCn1c(SCC(=O)N2CCOCC2)nc2cc(Cl)ccc2c1=O,.,10.4µM,.,/,.,/
CCC(=O)NC(c1ccccc1)c1c(O)ccc2ccccc12 (configuration not stated),?,9.28µM,.,.,.,.
CC(C)c1nc(SCC(=O)N2CCCc3ccccc32)c2c(=O)n(C)c(=O)n(C)c2n1,?,?,.,.,10µM,.
CC1CCN(C(=O)c2cc3ccccc3cc2O)CC1,?,?,.,.,.,.
Cc1ccc(-c2nnn(CC(=O)N(CC(=O)NCC3CCCO3)c3ccccc3)n2)o1 (configuration not stated),.,.,.,.,?,.
Cc1ccc(C)c2[nH]c(=O)c(C(c3nnnn3C(C)(C)C)N3CC=C(c4ccc(F)cc4)CC3)cc12 (configuration not stated),?,2.1µM,.,.,?,.
CCOc1ccc(N(CC(=O)NCc2ccc(F)cc2)C(=O)c2ccco2)cc1,?,.,.,.,.,.
O=C(N/N=C/c1cc(Br)ccc1O)C(=O)Nc1ccccc1OC(F)(F)C(F)F,2.94µM,?,.,.,?,.
COc1ccc(S(=O)(=O)Cc2ccc(C(=O)NC3CCCCCC3)o2)cc1,7.4µM,.,.,.,?,.
O=C1C(C=Nc2ccccc2O)=C(O)c2ccccc21,?,.,.,32,.,51
O=C(c1ccc2c3n(nc2c1)-c1ccccc1CO3)N1CCOCC1,.,.,.,31,.,58
N/C(CC1CC1(Cl)Cl)=N\OC(=O)c1ccccc1 (configuration not stated),?,?,.,45,.,71
Nc1c(-c2ccccc2)c(CSc2nc3ccccc3[nH]2)nn1-c1ccc(Cl)cc1,?,.,.,.,11µM,.
S=C(Nc1cccnc1)N1CCN(c2ccccc2Cl)CC1,.,.,.,.,.,.
COC(=O)C1=CN(Cc2cccs2)C=C(C(=O)OC)C1c1cccc(Cl)c1,?,9.3µM,.,.,?,.
CCC(=O)c1ccc(OCC(=O)Nc2ccc3c(c2)OCCO3)cc1,/,/,.,/,.,/
C/C(=N/NC(=O)c1ccc2c(c1)OCO2)c1cccc(NC(=O)C(C)(C)C)c1,.[5.75 µM],.,.,.,.,.
O=c1c(-c2ccc(F)cc2)coc2c3c(ccc12)OCCO3,.,.,.,44,.,87
O=C(/C=C/c1ccco1)Nc1ccc(N2CCCC2)cc1,.,.,.,68,.,66
Cn1c(=O)c(C(=O)COC(=O)c2cc(-c3ccccc3)nc3ccccc23)c(N)n(Cc2ccccc2)c1=O,?,?,/,.,.[8.37 µM],.
SMILES,Pf growth 96h,Pf growth 48h,AMA1 RON2 block,CHX counter,HCV inh,Shiga inhibitor
COc1cc(/C=C/C(=O)c2ccc(C)c([N+](=O)[O-])c2)cc(OC)c1O,.,.,.,.,?,.
CCO[C@H]1OC(C(=O)N2CCOCC2)=C[C@@H](c2coc3ccccc3c2=O)[C@@H]1CCCO,.,.,.,.,35µM,.
Cc1csc(NC(=O)CSc2nncn2C)n1,?,.,.,.,.,.
O=C(COc1coc(CN2CCc3ccccc3C2)cc1=O)Nc1ccc(Cl)cc1,.,?,.,/,.,/
CCN(C(=O)CSc1n[nH]c(-c2ccc(OC)cc2)n1)c1c(N)n(Cc2ccccc2)c(=O)[nH]c1=O,/,/,.[11.6 µM],/,.,/
CCOc1ccccc1N(CC(=O)NCCc1ccccc1)C(=O)CCC(=O)Nc1ccccn1,?,.,.,.,.,.
O=C(c1cc(C2CC2)nn1-c1ccccc1)N1CCN(S(=O)(=O)c2c(F)cccc2F)CC1,?,7.38µM,.[11.6 µM],/,?,/
